# Assay outcomes (PubChem)
# Shown are actives, neighbours in structure and some others; about 6.2% of the full set was active somewhere.
# AHR activator = AHR activators, primary screen, cell-based, luminescence, luciferase reporter, human. AHR-responsive luciferase reporter cells. AID 2796, 2010. activation, % at 5 µM. 320,000 compounds, 2.5% hits. Aryl hydrocarbon receptor (Homo sapiens), P35869; in the data active means activation above about 47%;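 further: 0% = vehicle wells and 100% = reference agonist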
# Cardio protect = cardioprotection against H2O2-induced cell death, primary screen, uHTS, H9c2 cells, ATPLite luminescence; H9c2 cardiomyocytes, H2O2 injury protection, 2 h; protection from H2O2 cell death, % at 20 µM; 360,000 compounds, 0.63% hits;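 active means compounds giving at least 50% protection of heart cells from peroxide-induced death in the single-dose screen, raw or plate-pattern-corrected value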;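 further: 0% = DMSO wells with peroxide and 100% = DMSO wells without peroxide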
# GRIN3A LBD mod = binders of NR3A ligand-binding domain, primary screen, biophysical, differential scanning fluorimetry, uHTS; Glutamate receptor ionotropic, NMDA 3A (GRIN3A) ligand-binding domain; NR3A LBD differential scanning fluorimetry, Tm shift; 0% = protein alone, 100% = glycine-bound protein; Tm shift relative to glycine control, % at 25 µM; 340,000 compounds, 2.5% hits; AID 1259313, 2017;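 active means melting temperature shift of at least 10% of the positive control shift, at one fixed dose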
# SUMO Mot1 rescue = yeast Mot1-301 growth rescue at high temperature, primary screen, SUMOylation pathway inhibitor project, S. cerevisiae, ATP luminescence, 38.5C. S. cerevisiae Mot1-301 growth rescue; percent above DMSO median, 100 means doubled. 320,000 compounds, 1% hits. growth rescue, % at 18.8 µM;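 active means every valid replicate shows activation above 250% relative to neutral control wells; inactive means the rest, any valid replicate at or below 250%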;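 further: OY570 slx delta 5 strain wells were the positive control but not used for scaling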
# AI-2 QS mod = Vibrio harveyi AI-2 quorum sensing modulators, primary screen, JMH597 strain, luminescence/OD600 ratio; Vibrio harveyi JMH597 AI-2 luminescence/OD600 ratio, 9 h; stronger effect = lower value; strain lacks LuxN and CqsS sensors; 0 = neutral-control median; AID 2094, 2009; activity change, % at 7.5 µM; 300,000 compounds, 0.4% hits; in the data active means activity change below about -75%, passing the limit was not always enough;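 further: luminescence divided by OD600 gain over 9 h not by final OD600 alone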
# NTR1 agonist = agonists of human NTR1, primary screen, imaging, U2OS cells, beta-arrestin-GFP, high content. 330,000 compounds, 0.17% hits. NTR1-U2OS beta-arrestin-GFP spot imaging, agonist mode. AID 493036, 2011. activation, % at 20 µM;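 active means activation at or above 40% of the spot to cytoplasm intensity ratio, with at least 20 cells analyzed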;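 further: 0% = DMSO without peptide and 100% = 100 nM NTR1 peptide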
# Target sequence (P30989 whole entry, looked up): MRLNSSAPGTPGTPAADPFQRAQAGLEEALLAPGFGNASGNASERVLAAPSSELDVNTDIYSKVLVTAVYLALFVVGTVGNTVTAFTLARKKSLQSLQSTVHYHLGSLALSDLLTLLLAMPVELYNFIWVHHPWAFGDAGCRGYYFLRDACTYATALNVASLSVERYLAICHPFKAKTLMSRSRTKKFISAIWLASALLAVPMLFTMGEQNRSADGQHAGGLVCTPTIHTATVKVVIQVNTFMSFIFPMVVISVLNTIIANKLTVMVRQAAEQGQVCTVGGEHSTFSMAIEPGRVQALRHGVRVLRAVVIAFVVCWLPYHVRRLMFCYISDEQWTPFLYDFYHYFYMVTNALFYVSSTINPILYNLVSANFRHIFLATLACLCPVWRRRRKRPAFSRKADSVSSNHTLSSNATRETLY
# Yeast Mot1 SUMO = growth restoration of Mot1-301 yeast on galactose, dose response, SUMO pathway inhibitor project, whole organism, S. cerevisiae, ATP luminescence, cherry-picked samples; 2,300 tested, under 10 active; growth activity, percent, % at 42 µM; shares compounds with SUMO Mot1 rescue; S. cerevisiae Mot1-301 galactose growth, 24 h; -100 = growth of slx-deleted rescue strain;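 active means Signal drops as the depositor expects, and the fitted half-maximal dose is no more than ten times the top valid tested dose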;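 further: more negative values mean stronger growth rescue toward the control strain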
# * hit, by the source's call; . = no result given; + = active, no number; ! = not active in a repeat; [ ] = remark or other dose.
SMILES,AHR activator,Cardio protect,GRIN3A LBD mod,SUMO Mot1 rescue,AI-2 QS mod,NTR1 agonist,Yeast Mot1 SUMO
O=C(NCc1cccnc1)c1cc(C2CCCCN2C(=O)OCCF)on1 (stereo not given),.,-1,.,.,.,.,.
CCOC(=O)C1C(c2ccc(C)o2)NC(=O)NC1(O)C(F)(F)F (stereo not given),4,-5,-5,459*,13,1,1
Cc1cccc(OCc2nnc(SCC(=O)O)n2-c2ccccc2)c1,0,3,0,+,11,3,1
COc1cc(C(=O)NC(=S)Nc2ccc(N3CCCC3)cc2)cc(OC)c1OC,24,2,-2,24,32,3,.
CC(=O)Nc1cccc(OCC(O)Cn2c(C)nc3ccccc32)c1 (stereo not given),-2,-5,0,655*,7,-1,0
COc1ccc(C(=O)CC(=O)C(=O)Nc2ccc(C)c(Cl)c2)cc1,1,17,-3,918*,58,.,1
Cc1ccc2c(c1)c1c3n2CCCNC3CCC1 (stereo not given),2,7,1,430,11,-1,.
Cn1nc(C(C)(C)C)c([N+](=O)[O-])c1C(=O)Nc1ccccc1,-1,-6,0,586*,16,1,0
O=C(CNC(=O)c1cccc(F)c1)OCCOc1cccc(Cl)c1,0,-2,2,.,25,-1,.
O=C1C2C(c3cccc(/C=C/c4ccccc4)c3)CC=CC2C(c2ccc(C(F)(F)F)cc2)N1Cc1ccccc1 (stereo not given),1,-9,0,254,-3,0,.
CCOC(=O)C[C@H]1c2cc(C(F)(F)F)ccc2S(=O)(=O)N1Cc1ccccc1,3,-9,1,4,-2,1,.
CCc1ccc(-c2cc(C)no2)cc1S(=O)(=O)NCCc1ccc(OC)c(OC)c1,5,6,2,10,-12,2,.
O=C(Nc1ccc2c(c1)CCCN2C(=O)c1cccs1)c1cccc(F)c1,21,7,-1,566*,46,-2,-1
O=S(=O)(Nc1cccc(-c2nc3cccnc3s2)c1)c1ccc2c(c1)CCCC2,16,-10,2,-12,30,6,.
Cc1ccc(C)c(N2CCN(C(c3ccncc3)c3nnnn3Cc3ccccc3)CC2)c1 (stereo not given),1,-3,1,422*,35,0,1[21 µM]
COc1cc(/C=C(\C#N)C(=O)Nc2ccc(C(=O)O)cc2)ccc1OC(=O)c1cccc(F)c1,7,5,-1,827*,22,4,1
CCCN1CCN(CC(=O)Nc2nncs2)CC1,-1,5,2,0,12,-1,.
c1ccc(Cn2c3ccccc3c3nnc(SCCN4CCCCC4)nc32)cc1,0,2,1,-4,-15,1,.
COc1ccc(-c2nnc(SCC(C)C)o2)cc1,13,-2,-3,584*,5,1,1
CN(C)CC/C=C1\c2ccccc2Sc2ccc(Cl)cc21,-4,10,0,497*!,21,1,0
CCCCn1c(N)c(N(CC(C)C)C(=O)c2cc(-c3ccc(F)cc3)nc3ccccc23)c(=O)[nH]c1=O,3,7,-6,491*,-16,0,0
CC(=O)C1=C(C)Nc2ncnn2C1c1ccc(Br)cc1 (stereo not given),1,20,1,8,13,0,.
Cc1ccc(C(=O)NC(NC(=O)c2ccc(C)cc2)C(Cl)Cl)cc1,1,-12,-4,378*,9,-2,0
O=C1OCc2cc(NS(=O)(=O)c3cccs3)ccc21,0,21,3,411*,22,0,0
CC1CCN(C(=O)Cn2c3ccccc3c3nc4n(c(=O)c32)CCS4)CC1,4,27,-2,269,42,2,.
CC(=O)Nc1ccc(S(=O)(=O)Nc2ccccc2C(=O)N2CCCCC2)cc1,0,-2,-3,-1,18,0,.
